According to PubChem BioAssay (EPA / NIEHS):
Inconclusive results are not listed. Active and inactive are the calls of the source. Rule for the calls: active = hit-call score of the fitted dose curve at least 0.9, where 1 is the maximum; inconclusive = response in the unintended direction; inactive = score below 0.9.

Assay: ACEA_ER_AUC_viability: ACEA Biosciences xCELLigence Real-Time Cell Analysis on Estrogen Receptor Agonism for Viability (AID 2283782);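 note: continuous compound exposure with impedance area under curve over 80 h; hit means loss of impedance signal meaning reduced cell growth or viability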
How it was run: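 T47D cells preconditioned in phenol red-free RPMI with charcoal-stripped FBS, then dosed with 8-point 1:4 series from 100 uM (up to 0.5% DMSO). Impedance monitored up to ~80 h; area-under-curve loss versus DMSO taken as viability.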

**Q.** Which outcome does the source give for `COC(=O)c1ccc(OC)cc1` here?
**A.** Its outcome is “inactive”.

**Q.** Which AC50 does the source give for `CC(C)=CCCC(C)CCOC=O` (stereo not drawn) here?
**A.** Its AC50 is 50 µM (active).

**Q.** With `CCCCCCC(C)(C)S` as the compound, how does the outcome read?
**A.** Its outcome is “inactive”.

**Q.** Which outcome does the source give for `O=C(c1ccccc1)C(O)c1ccccc1` (stereo not drawn) here?
**A.** Its outcome is “inactive”.

**Q.** Which AC50 does the source give for `CC(=O)Nc1ccc(C(=O)CCl)cc1` here?
**A.** Its AC50 is 21.5 µM (active).

**Q.** With `C=CC(=O)OCCC#N` as the compound, how does the AC50 read?
**A.** The AC50 was 66.7 µM (active).

**Q.** Which outcome does the source give for `CCCCCCCC/C=C\CCCCCCCC(=O)OCC` here?
**A.** Its outcome is “inactive”.

**Q.** For `COc1cccc(OC)c1O`, which outcome is on record?
**A.** The outcome was “inactive”.

**Q.** With `O=C(O)CCCCCCCCCCCC(=O)O` as the compound, how does the AC50 read?
**A.** The AC50 was 50 µM (active).

**Q.** Which outcome does the source give for `C=CCCCCCCCCCC` here?
**A.** The outcome was “inactive”.

**Q.** Which outcome does the source give for `C=CC(=C)CCCC(C)(C)OC(C)=O` here?
**A.** Its outcome is “inactive”.

**Q.** For `COCCOC(=O)c1ccccc1C(=O)OCCOC`, which outcome is on record?
**A.** The outcome was “inactive”.

**Q.** With `Cc1ccc(OC(=O)c2ccccc2O)cc1` as the compound, how does the AC50 read?
**A.** The AC50 was 50 µM (active).

**Q.** With `CCOC(=O)c1ccc(N)cc1` as the compound, how does the outcome read?
**A.** The outcome was “inactive”.

**Q.** With `O=C1OC2(c3ccccc31)c1ccc(O)c(Br)c1Oc1c2ccc(O)c1Br` as the compound, how does the outcome read?
**A.** Its outcome is “inactive”.

**Q.** Which AC50 does the source give for `Oc1ccc2cc(SSc3ccc4cc(O)ccc4c3)ccc2c1` here?
**A.** Its AC50 is 87.1 µM (active).

**Q.** For `COc1ccc(CCC(C)=O)cc1`, which outcome is on record?
**A.** The outcome was “inactive”.

**Q.** For `CCCCC(CC)COC(=O)c1ccc(O)cc1` (stereo not drawn), which AC50 is on record?
**A.** Its AC50 is 22.4 µM (active).

**Q.** For `CCOC(=O)CC(C)O` (stereo not drawn), which outcome is on record?
**A.** The outcome was “inactive”.

**Q.** For `CC(C)c1ccccc1O`, which outcome is on record?
**A.** The outcome was “inactive”.

**Q.** With `CC1(C)COCN1` as the compound, how does the AC50 read?
**A.** Its AC50 is 32.1 µM (active).

**Q.** With `CN(C)c1ccncc1` as the compound, how does the AC50 read?
**A.** Its AC50 is 32.7 µM (active).

**Q.** With `Nc1ccc(Cl)c([N+](=O)[O-])c1` as the compound, how does the outcome read?
**A.** The outcome was “inactive”.

**Q.** Which outcome does the source give for `CC=Cc1ccc(OCC)c(O)c1` here?
**A.** Its outcome is “inactive”.

**Q.** With `CCCCOC(=O)CCCCCCCC(=O)OCCCC` as the compound, how does the outcome read?
**A.** The outcome was “inactive”.

**Q.** For `CC(=O)C1(C)CC2=C(CCCC2(C)C)CC1C` (stereo not drawn), which AC50 is on record?
**A.** The AC50 was 50 µM (active).

**Q.** With `Brc1ccc(Br)c(Br)c1` as the compound, how does the AC50 read?
**A.** The AC50 was 34.9 µM (active).

**Q.** For `CC1CC(O)CC(C)(C)C1` (stereo not drawn), which outcome is on record?
**A.** Its outcome is “inactive”.

**Q.** Which outcome does the source give for `CCCCCCOC(=O)CCC` here?
**A.** Its outcome is “inactive”.

**Q.** Which outcome does the source give for `CC(C)(CO)[C@@H](O)C(=O)NCCC(=O)O` here?
**A.** The outcome was “inactive”.

**Q.** Which outcome does the source give for `C=Cc1ccc(C)cc1` here?
**A.** The outcome was “inactive”.

**Q.** Which outcome does the source give for `COc1ccc(COC(C)=O)cc1` here?
**A.** Its outcome is “inactive”.

**Q.** With `CCCCCCCCCCCCCCN(CCO)CCO` as the compound, how does the AC50 read?
**A.** Its AC50 is 7.2 µM (active).

**Q.** Which outcome does the source give for `CCC(C)=O` here?
**A.** The outcome was “inactive”.

**Q.** Which outcome does the source give for `C=C(CC(=O)O)C(=O)O` here?
**A.** Its outcome is “inactive”.

**Q.** For `[O-]n1ccccc1=S.[O-]n1ccccc1=S.[Zn+2]`, which AC50 is on record?
**A.** Its AC50 is 2.84 µM (active).

**Q.** Which outcome does the source give for `COc1ccc(N=Nc2cc(C)c(N=Nc3ccc(S(=O)(=O)O)cc3)cc2OC)cc1` here?
**A.** The outcome was “inactive”.

**Q.** For `CN(C)C(=S)SC(=S)N(C)C`, which AC50 is on record?
**A.** The AC50 was 90.3 µM (active).
